40 compounds from PubChem BioAssay (NCI) can be followed below.

Each structure is given as a SMILES string. About 79,000 compounds went through this panel and 15% of them were active in at least one assay; those are over-represented in the sample as a whole. A number with no mark means an inactive call. The source made the active and inactive calls. No stated cut-off is given here; in the data, active means growth inhibition above about 70%; inactive means the rest.

A short description of the first assay: NCI Yeast Anticancer Drug Screen. Data for the bub3 strain (AID 167). The settings on record: S. cerevisiae bub3 mutant strain, at 5.0 µM (retest, dose inferred, filed as 0.5), stronger effect = higher value. In short, it runs like this:
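Yeast carrying a defined mutation is treated with each compound, and growth is compared with that of vehicle-exposed cells to give inhibition.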
On to `CCC1(c2ccc(N3C(=O)c4ccccc4C3=O)cc2)CCC(=O)NC1=O` (stereo not given), for which the growth inhibition was -17%.
The same measure, in the same setting: the result for `CN(C)c1c([N+](=O)[O-])cc(N2C(=O)C=CC2=O)cc1[N+](=O)[O-]` reads 47%.
The same measure, in the same setting: the result for `CCOC1(OCC)Oc2c(Cl)c(Cl)c(Cl)c(Cl)c2OC1(OCC)OCC` reads 13%; that for `CC(=O)NC1=C(Oc2ccccc2)C(=O)c2ccccc2C1=O`, 98% (active).
The same measure, in the same setting: the result for `CC1SC(=S)N(c2ccc(Cl)cc2)C1=O` (stereo not given) reads -3%; that for `CC(NNC(=S)N1CC2CCC(CC2)C1)c1cc2ccccc2cn1` (stereo not given), 98% (active).
`CCCCCCCCCCCCCC(=O)N1CCOCC1`: the growth inhibition was 4%.
With `COC(O)C(=O)c1c2c(cc3c1CC1(Cc4cc5c(cc4C1)CCC5)C3)CCC2` (stereo not given), the growth inhibition is 99% (active).
Still for that read-out and setting: the result for `CCC(=O)OCC(=O)c1ccc(-c2ccccc2)cc1` reads 36%; that for `CN(Cc1cnc2nc(N)nc(N)c2n1)c1ccc(C(=O)NC(CCC(=O)O)C(=O)O)cc1` (stereo not given), 1%.
Consider `COc1ccc(C(=O)Nc2ccc(O)c(=O)cc2)cc1`, for which the growth inhibition is 16%.
Same read-out and setting: the result for `c1cc[c]([Sn]([NH]c2ncnc3[nH]cnc23)([NH]c2ncnc3[nH]cnc23)[c]2ccccc2)cc1` reads -4%; that for `CCCCCCCCCCCC1C(C#N)C(=O)NC(=O)C1C#N` (stereo not given), 78% (active); that for `c1ccc(CSc2nnc3c4ccccc4c4ccccc4c3n2)cc1`, 8%.
Consider `Cc1ccc(-n2cc(-c3ccc(Cl)cc3)c3c(N)ncnc32)cc1`, for which the growth inhibition is 14%.
On the same count and under the same terms, under `C[C@]12CCC3[C@@H](CC[C@@H]4c5nonc5CC[C@]34C)C1CCC(=O)N2` (stereo not given in full) stands 6%; under `CCN(CC)Cc1cc(N=Nc2c(O)ccc3c(N=Nc4ccc(O)c(CN(CC)CC)c4)c(O)ccc23)ccc1O`, -1%.
As to `CC(C)(C)c1ccc(OC(=O)Nc2ccc(Cl)cc2[N+](=O)[O-])c(Br)c1`, the growth inhibition was 1%.
`CCC(CCCN(CC)CCc1ccccc1)OC(=O)c1cc(OC)c(OC)c(OC)c1` (stereo not given): the growth inhibition is 4%.
As to `CCN1/C(=C\c2cc[n+](CC)c3ccccc23)C=Cc2ccccc21`, the growth inhibition was 6%.
Take `CC1=C(C(=O)Nc2ccccc2C)C(c2ccc(Cl)c(Cl)c2)C(C(=O)Nc2ccccc2C)=C(C)N1`: the growth inhibition was -19%.
The same measure, in the same setting: under `Clc1ccc2nc3c(c(N4CCOCC4)c2c1)CCCC3` stands 53%; under `N#Cc1cc2cccn2c2c1cnn2-c1ccccc1`, 6%.
With `COc1cccc(C2c3cc4c(cc3OC(Nc3ccccc3)C2C)OCO4)c1O` (stereo not given), the growth inhibition is -19%.
As to `Nc1nc(-c2ccccc2)c(-c2ccccc2)c(-c2nc(N)nc(-c3ccccc3)c2-c2ccccc2)n1`, the growth inhibition is -1%.
`CCOC(C)c1ccccc1` (stereo not given): the growth inhibition is 19%.
Still for that read-out and setting: the result for `O=C1OC(CCCl)(c2ccccc2)CC1CN1CCOCC1` (stereo not given) reads 30%.
Same read-out and setting: under `OC(Cc1ccccc1)(c1ccccc1)C(O)(Cc1ccccc1)c1ccccc1` (stereo not given) stands 15%; under `COc1ccc(N=N/N=c2\sc3cc(OC)ccc3n2C)cc1`, -5%.
Still for that read-out and setting: the result for `CCCCCC(CO)C(O)(C(F)(F)F)C(F)(F)F` (stereo not given) reads 0%; that for `CC1=C(C(=O)Nc2ccccc2)C(c2ccccc2F)C(C(=O)Nc2ccccc2)=C(C)N1`, -2%; that for `CCOCCC(=O)NNc1ccccc1`, 8%.
In the case of `CCOC(=O)C(Br)C(Br)c1cccc([N+](=O)[O-])c1` (stereo not given), the growth inhibition is 98% (active).
For `Cc1ccc(-c2c(C#N)c(-c3ccccc3)n(NS(=O)(=O)c3ccc(C)cc3)c(=O)c2C#N)cc1`, the growth inhibition is 51%.
On the same count and under the same terms, the result for `CNC(=O)N1N[C@H](c2ccccc2)[C@@H]1c1ccccc1` reads 29%; that for `CCCCCCCCCN(CCCCCCCCC)CC(O)c1cc2c(c3ccccc13)CCCC2` (stereo not given), 11%; that for `O=C(O)C(c1ccc(Cl)cc1)c1ccc(Cl)cc1`, 9%.
Still for that read-out and setting: under `O=C1c2ccc3ccccc3c2CN2C(=O)CCC12` (stereo not given) stands -5%.
Turning to `CCCCCCCCCCCCCCCCNc1ccn(C2CC(OP(=O)(O)OCC3OC(n4cc(CC)c(=O)[nH]c4=O)CC3O)C(CO)O2)c(=O)n1` (stereo not given), the growth inhibition is -19%.
Still for that read-out and setting: the result for `Cc1cc(Cl)c(O)c(-c2cc(-c3cccc([N+](=O)[O-])c3)c3c(N)[nH]c(=S)nc3n2)c1` reads -5%.

The assay is the same for the next values; noted with them: S. cerevisiae bub3 mutant strain, at 50.0 µM (retest, dose inferred, filed as 5.0), stronger effect = higher value.
Consider `CCC1(c2ccc(N3C(=O)c4ccccc4C3=O)cc2)CCC(=O)NC1=O` (stereo not given), for which the growth inhibition is -19%.
Consider `CN(C)c1c([N+](=O)[O-])cc(N2C(=O)C=CC2=O)cc1[N+](=O)[O-]`, for which the growth inhibition was 96% (active).
Still for that read-out and setting: the result for `CCOC1(OCC)Oc2c(Cl)c(Cl)c(Cl)c(Cl)c2OC1(OCC)OCC` reads 97% (active); that for `CC(=O)NC1=C(Oc2ccccc2)C(=O)c2ccccc2C1=O`, 100% (active).
On the same count and under the same terms, under `CC1SC(=S)N(c2ccc(Cl)cc2)C1=O` (stereo not given) stands 28%; under `CC(NNC(=S)N1CC2CCC(CC2)C1)c1cc2ccccc2cn1` (stereo not given), 99% (active).
Same read-out and setting: under `CCCCCCCCCCCCCC(=O)N1CCOCC1` stands 99% (active); under `COC(O)C(=O)c1c2c(cc3c1CC1(Cc4cc5c(cc4C1)CCC5)C3)CCC2` (stereo not given), 98% (active); under `CCC(=O)OCC(=O)c1ccc(-c2ccccc2)cc1`, 10%.
As for `CN(Cc1cnc2nc(N)nc(N)c2n1)c1ccc(C(=O)NC(CCC(=O)O)C(=O)O)cc1` (stereo not given), the growth inhibition was -6%.
For `COc1ccc(C(=O)Nc2ccc(O)c(=O)cc2)cc1`, the growth inhibition was 15%.
Regarding `c1cc[c]([Sn]([NH]c2ncnc3[nH]cnc23)([NH]c2ncnc3[nH]cnc23)[c]2ccccc2)cc1`, the growth inhibition was 95% (active).
The same measure, in the same setting: the result for `CCCCCCCCCCCC1C(C#N)C(=O)NC(=O)C1C#N` (stereo not given) reads 86% (active); that for `c1ccc(CSc2nnc3c4ccccc4c4ccccc4c3n2)cc1`, 13%.
Same read-out and setting: under `Cc1ccc(-n2cc(-c3ccc(Cl)cc3)c3c(N)ncnc32)cc1` stands 97% (active).
With `C[C@]12CCC3[C@@H](CC[C@@H]4c5nonc5CC[C@]34C)C1CCC(=O)N2` (stereo not given in full), the growth inhibition was 48%.
The same measure, in the same setting: the result for `CCN(CC)Cc1cc(N=Nc2c(O)ccc3c(N=Nc4ccc(O)c(CN(CC)CC)c4)c(O)ccc23)ccc1O` reads 61%.
Same read-out and setting: under `CC(C)(C)c1ccc(OC(=O)Nc2ccc(Cl)cc2[N+](=O)[O-])c(Br)c1` stands 14%; under `CCC(CCCN(CC)CCc1ccccc1)OC(=O)c1cc(OC)c(OC)c(OC)c1` (stereo not given), 18%; under `CCN1/C(=C\c2cc[n+](CC)c3ccccc23)C=Cc2ccccc21`, 97% (active).
Same read-out and setting: the result for `CC1=C(C(=O)Nc2ccccc2C)C(c2ccc(Cl)c(Cl)c2)C(C(=O)Nc2ccccc2C)=C(C)N1` reads -19%; that for `Clc1ccc2nc3c(c(N4CCOCC4)c2c1)CCCC3`, 98% (active); that for `N#Cc1cc2cccn2c2c1cnn2-c1ccccc1`, 5%.
Regarding `COc1cccc(C2c3cc4c(cc3OC(Nc3ccccc3)C2C)OCO4)c1O` (stereo not given), the growth inhibition is 96% (active).
On to `Nc1nc(-c2ccccc2)c(-c2ccccc2)c(-c2nc(N)nc(-c3ccccc3)c2-c2ccccc2)n1`, for which the growth inhibition is -9%.
Same read-out and setting: the result for `CCOC(C)c1ccccc1` (stereo not given) reads 99% (active); that for `O=C1OC(CCCl)(c2ccccc2)CC1CN1CCOCC1` (stereo not given), 94% (active); that for `OC(Cc1ccccc1)(c1ccccc1)C(O)(Cc1ccccc1)c1ccccc1` (stereo not given), 61%.
With `COc1ccc(N=N/N=c2\sc3cc(OC)ccc3n2C)cc1`, the growth inhibition was 36%.
On the same count and under the same terms, the result for `CCCCCC(CO)C(O)(C(F)(F)F)C(F)(F)F` (stereo not given) reads 11%.
Turning to `CC1=C(C(=O)Nc2ccccc2)C(c2ccccc2F)C(C(=O)Nc2ccccc2)=C(C)N1`, the growth inhibition is 28%.
Still for that read-out and setting: under `CCOCCC(=O)NNc1ccccc1` stands 83% (active); under `CCOC(=O)C(Br)C(Br)c1cccc([N+](=O)[O-])c1` (stereo not given), 99% (active); under `Cc1ccc(-c2c(C#N)c(-c3ccccc3)n(NS(=O)(=O)c3ccc(C)cc3)c(=O)c2C#N)cc1`, 70% (active).
In the case of `CNC(=O)N1N[C@H](c2ccccc2)[C@@H]1c1ccccc1`, the growth inhibition was 72% (active).
On to `CCCCCCCCCN(CCCCCCCCC)CC(O)c1cc2c(c3ccccc13)CCCC2` (stereo not given), for which the growth inhibition was 93% (active).
As for `O=C(O)C(c1ccc(Cl)cc1)c1ccc(Cl)cc1`, the growth inhibition was 99% (active).
Take `O=C1c2ccc3ccccc3c2CN2C(=O)CCC12` (stereo not given): the growth inhibition is 39%.
In the case of `CCCCCCCCCCCCCCCCNc1ccn(C2CC(OP(=O)(O)OCC3OC(n4cc(CC)c(=O)[nH]c4=O)CC3O)C(CO)O2)c(=O)n1` (stereo not given), the growth inhibition is 92% (active).
On the same count and under the same terms, the result for `Cc1cc(Cl)c(O)c(-c2cc(-c3cccc([N+](=O)[O-])c3)c3c(N)[nH]c(=S)nc3n2)c1` reads 45%.
